These results are taken from PubChem BioAssay AID488969 (Vanderbilt High Throughput Screening Facility, 2010).

The full ranking holds about 110,000 compounds; the median of “z-score” is about -0.1, and the highest 2% start at about 2. The sample as a whole holds a higher share of the highest values than the screen did. The source made the active and inactive calls.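 How the source made its calls: active means z-score in the third read window above 3 or below -3; inactive means the rest.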

The experiment deals with Metabotropic glutamate receptor 8 (Rattus norvegicus) (UniProt P70579). The experiment can be described thus: rat mGluR8 modulators via GIRK flux, primary screen, cell-based, thallium flux, HTS (AID 488969). The following applies: HEK293 rat mGluR8, GIRK (G protein-gated inwardly rectifying potassium channel) thallium flux, FluoZin2; at 10 µM; stronger effect = higher value; submaximal glutamate (EC20) added with thallium.
Metabotropic glutamate receptor 8 (Rattus norvegicus), sequence (P70579 whole entry, looked up): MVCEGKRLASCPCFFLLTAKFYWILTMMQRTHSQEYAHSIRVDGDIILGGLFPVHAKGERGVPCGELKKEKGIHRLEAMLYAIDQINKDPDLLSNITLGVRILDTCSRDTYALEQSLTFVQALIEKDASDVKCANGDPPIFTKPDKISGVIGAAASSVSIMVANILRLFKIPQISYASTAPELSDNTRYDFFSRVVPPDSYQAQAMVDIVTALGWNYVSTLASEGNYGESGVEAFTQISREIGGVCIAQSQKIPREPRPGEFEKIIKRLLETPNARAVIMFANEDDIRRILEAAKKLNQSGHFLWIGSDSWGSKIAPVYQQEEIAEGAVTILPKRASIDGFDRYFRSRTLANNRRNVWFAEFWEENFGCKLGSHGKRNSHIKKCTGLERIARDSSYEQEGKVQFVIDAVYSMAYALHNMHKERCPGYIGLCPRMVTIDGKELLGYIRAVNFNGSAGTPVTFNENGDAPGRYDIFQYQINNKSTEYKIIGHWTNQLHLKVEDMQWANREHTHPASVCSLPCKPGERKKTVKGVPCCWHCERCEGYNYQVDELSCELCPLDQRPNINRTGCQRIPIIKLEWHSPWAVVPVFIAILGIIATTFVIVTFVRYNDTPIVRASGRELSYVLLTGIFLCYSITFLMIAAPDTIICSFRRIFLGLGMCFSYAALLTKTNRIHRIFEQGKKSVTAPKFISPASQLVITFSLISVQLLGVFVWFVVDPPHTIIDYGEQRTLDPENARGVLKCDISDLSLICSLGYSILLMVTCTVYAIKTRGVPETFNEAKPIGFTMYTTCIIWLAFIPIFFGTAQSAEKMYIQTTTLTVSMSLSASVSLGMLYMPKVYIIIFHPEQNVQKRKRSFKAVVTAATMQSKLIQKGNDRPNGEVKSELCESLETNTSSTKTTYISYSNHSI
Regarding `CN(C)c1cccc(C(=O)Nc2ccc3nc4n(c(=O)c3c2)CCCCC4)c1`, the z-score came to -0.303.
The value for `COc1ccc(NC(=O)COC(=O)CC23CC4CC(CC(C4)C2)C3)c([N+](=O)[O-])c1` was 2.75; that for `CCn1c(SCc2nc(-c3ccccc3)no2)nnc1-c1ccco1` was -0.421.
In the case of `CC(C)n1c2ccccc2c2nc3ccccc3nc21` it was -0.47.
In the case of `COc1ccccc1OCCNc1nc2c(c(=O)n(C)c(=O)n2C)n1C` it was 1.41.
For the molecule `CC(C)C(=O)NC(C)C(c1cccs1)N1CCN(C)CC1` (stereo not given), the z-score is 0.199.
In the case of `Cc1cc(C)c(S(=O)(=O)N(C)CC(=O)N2CCCCC2)c(C)c1` it was 0.255.
Turning to `CCOc1ccc(NC(=S)N(CCCN2CCOCC2)Cc2cn(C)c3ccccc23)cc1`, the z-score was -0.232.
`O=C(CCC(=O)c1ccc(Oc2ccccc2)cc1)Nc1ccc(Cl)cc1Cl` came in with a z-score of 0.0353.
In the case of `CCc1ccc2c(c1)c1nnc(NN)nc1n2CC` it was -0.278.
The molecule `Cc1sc2ncnc(SC(C)C(=O)N3c4ccccc4Sc4ccccc43)c2c1C` (stereo not given) yielded a z-score of 2.19.
In the case of `NC1=NC2(CCCCC2)N(c2cccc(Cl)c2)C(N)=N1` it was 0.453; in that of `O=S(=O)(c1ccccc1)n1c(C(O)c2ccccn2)cc2ccccc21` (stereo not given), 0.524.
As to `O=C(NCC(=O)N1CCN(c2ncccn2)CC1)c1cccs1`, the z-score was 0.235.
Regarding `O=C(c1ccc(F)cc1)C1CCN(C(=S)Nc2ccccc2)CC1`, the z-score was -0.612.
The value for `CNC(=S)SCCOc1ccc(C)cc1` was 6.37 (active).
Take `Cc1cc(N2CCOCC2)n2ncc(-c3ccccc3)c2n1`: the z-score was -0.401.
The value for `CCn1cc(CNC(=O)CCSc2nc(-c3ccco3)cc(C(F)(F)F)n2)cn1` was -0.23.
In the case of `COC(=O)C(Cc1ccc(O)cc1)NC(=O)CCC(=O)Nc1ccc(S(N)(=O)=O)cc1` (stereo not given) it was -0.14.
As to `Cc1ccc(CNC(=S)Nc2ccc(OC(F)F)cc2C)cc1`, the z-score came out at -0.531.
In the case of `O=P(CCNCc1ccco1)(c1ccccc1)c1ccccc1`, the z-score came to 0.267.
Molecule `OCCCc1nc2n(n1)C(c1ccccc1Cl)C=C(c1cccs1)N2` (stereo not given) had a z-score of -1.48.
The value for `COc1ccccc1OCCCOc1c(C)cc(C)cc1Br` was -0.185; that for `CC(=O)c1cnc(N(C)C)s1` was 0.141; that for `O=C(N/C(=N\O)c1ccccc1)Nc1ccc(Cl)cc1` was 2.01.
In the case of `CCC/C(O)=C1\C(=O)CC(c2ccccc2)CC1=NC` (stereo not given) it was -0.23.
The molecule `COC(=O)c1cc2c(s1)-c1ccccc1OC2` displayed a z-score of -0.0119.
In the case of `C=CCN1C(=O)/C(=C2/Sc3ccccc3N2C)SC1=Nc1ccccc1C` it was -0.792.
`CCC1=NC(c2ccc(OC)cc2OC)N(O)C1(C)C` (stereo not given) came in with a z-score of -0.547.
The molecule `O=C1N/C(=C\c2ccc(N3CCOCC3)c(F)c2)C(=O)N1Cc1ccccc1` yielded a z-score of -0.434.
In the case of `O=C1C(=O)N(CNc2cccnc2)c2ccccc21` it was -0.21; in that of `Cc1ccc(C)c2[nH]c(=O)c(CN(CCN3CCCC3)C(=O)Nc3ccc(F)cc3)cc12`, 0.644; in that of `CC1CC(C)CN(C(=S)Nc2ccc(SC(F)F)cc2)C1` (stereo not given), 6.63 (active).
The value for `COc1ccc(CNCCC(c2ccccc2)c2ccc3c(c2)OCO3)cc1` (stereo not given) was 2.28; that for `O=C(Nc1ccccc1)Nc1ccc2snnc2c1` was -0.373; that for `Cc1nc2ccccn2c1C(=O)NN=C1C2CC3CC(C2)CC1C3` was -0.259.
In the case of `O=C(CSc1nc(C2CC2)nc2ccccc12)NCc1ccc2c(c1)OCO2` it was -0.21; in that of `CC(=O)N1C(=O)c2cccc3cccc(c23)C(=O)N1C(C)=O`, 0.73; in that of `CN(C)S(=O)(=O)N(CC(=O)Nc1cccc(F)c1)c1ccccc1`, 0.587.
In turn, `CN1CCN(/C=N/c2c(C#N)cnn2C)CC1` showed a z-score of 0.146.
`Cc1c(NC(=O)C(=O)/C=C(\O)c2ccc(Br)cc2)c(=O)n(-c2ccccc2)n1C` came in with a z-score of -0.237.
`Cc1cc(C)c(S(=O)(=O)c2ccccc2)c(OC(=O)c2c(Cl)cccc2Cl)n1` came in with a z-score of -0.286.
The value for `CCn1c(/C=C2\C(=O)Nc3ccccc32)nc2ccccc2c1=O` was -0.221.
In the case of `CN(C)S(=O)(=O)c1ccc(NC(=O)c2ccc(Br)o2)cc1` it was 0.638; in that of `COc1ccc(C(=O)CC(=O)C(=O)NCCc2cccc(C)c2)cc1`, 3.99 (active).
In the case of `Cc1ccc(C)c(NC(=O)CCC(=O)NNC(=O)c2cccc([N+](=O)[O-])c2)c1` it was 0.265; in that of `CCn1cc(C2=NC(C)(C)CO2)c2ccccc21`, -0.521; in that of `Cc1scc(-c2n[nH]c(=S)n2C(C)c2ccccc2)c1C` (stereo not given), -1.43.
The molecule `CC(C)C(=O)Nc1nnc(CCc2nnc(NC(=O)C(C)C)s2)s1` came in with a z-score of 0.549.
Take `Cc1ccc(/C(O)=C/C(=O)C(=O)NNC(=O)C(O)(c2ccccc2)c2ccccc2)cc1`: the z-score turned out to be 2.44.
Consider `Cn1c(=O)c2[nH]c(-c3cccnc3)nc2n(C)c1=O`, for which the z-score is 0.366.
In the case of `O=C(NCc1nnc(SCC(=O)N2CCN(c3ccccc3)CC2)o1)c1ccco1` it was -0.268; in that of `CCn1c(SCC(=O)NC(C)(C)C)nnc1-c1ccoc1C`, 0.155; in that of `CN1CCc2c(sc(N)c2C(N)=O)C1`, -0.167.
Take `Cc1cc(C(=O)NNC(=S)NCC(C)C)cs1`: the z-score is 0.377.
For the molecule `CCOC(=O)c1c(C)[nH]c(C(=O)OCCOc2ccccc2C)c1C`, the z-score was found to be -0.0787.
Consider `CCn1c(=O)c(C(=O)NCCCO)c(O)c2ccccc21`, for which the z-score was 3.51 (active).
`Cc1cccc(NC(=S)N=Nc2c(O)n(CN3CCOCC3)c3ccccc23)c1C` yielded a z-score of 2.19.
The value for `CCN(CC)S(=O)(=O)c1cc(Br)c(C)cc1OC` was -0.159.
The value for `CS(=O)(=O)Nc1ccc(C(=O)NCCC2=CCCCC2)cc1` was 1.28.
In the case of `CCc1ccccc1N1C(=O)c2ccccc2S1(=O)=O` it was -0.409; in that of `CCc1ccc(S(=O)(=O)Nc2c(C)nn(C)c2C)cc1`, -0.343.
In the case of `CCOC(=O)C(C)Sc1nnc(-c2c[nH]c3ccccc23)n1C` (stereo not given), the z-score is 4.19 (active).
The value for `FC(F)(F)c1cnc2c(c1)Nc1ccccc1S2` was 0.635.
In turn, `CSc1nc(C)cc(C)c1S(=O)(=O)c1ccccc1C` registered a z-score of -0.374.
The value for `Cc1ccc(NC(=O)c2ccc(C(C)(C)C)cc2)cc1[N+](=O)[O-]` was 2.5; that for `O=C(Nc1ccc(Cl)cc1)C1CCCN(S(=O)(=O)c2cnc[nH]2)C1` (stereo not given) was 0.605.
On to `COc1ccc(NS(=O)(=O)c2ccc(NC(=O)c3ccc(N(C)S(C)(=O)=O)cc3)cc2)c(OC)c1`, for which the z-score was found to be -0.141.
The value for `COC(=O)CSc1nc(NC#N)nc(NC(C)C)n1` was -0.00648; that for `CCC1(C)CC(c2nc(-c3ccc(OC)cc3)cs2)CCS1` (stereo not given) was -0.645; that for `CNc1nc(OCC(F)(F)F)nc(N2CCOCC2)n1` was -0.112.
Molecule `CCc1cccc(NC(=O)CN(c2ccc(OC)cc2)S(=O)(=O)c2c(C)n[nH]c2C)c1` displayed a z-score of 0.317.
In the case of `CCCOC(=O)c1ccc(NC(=O)c2ccoc2C)cc1` it was 2.24; in that of `Cc1cccc(-n2c(C)nc3cc(C(=O)NCc4ccc5c(c4)OCO5)ccc32)c1`, 0.471.
On to `O=C(Nc1ncc(Br)s1)C(Cc1ccccc1)n1cccc1` (stereo not given), for which the z-score is 7 (active).
The value for `Cn1c(=O)[nH]c2cc(Cl)cnc21` was 0.0453; that for `Cc1ccc(OC(=S)Nc2ccc(O)cc2)cc1` was 0.0849; that for `O=C(CCCOc1ccc(Cl)cc1Cl)N/N=C\C1CCCCC1` was -0.118.
In the case of `O=C(Nc1nc(=O)c2ccccc2s1)c1ccccc1`, the z-score was 14.9 (active).
Consider `Cc1c(C)[n+](=O)c2c(n1[O-])CCC2`, for which the z-score is 14.6 (active).
Turning to `Cc1ccc(-n2c(N)c(C(=O)N3CCN(C)CC3)sc2=S)cc1`, the z-score was 0.948.
The value for `O=C(Nc1cccc(Oc2ccc3c(c2)C(=O)NC3=O)c1)c1cccs1` was 0.83; that for `CN(C)CCCN1C(=O)c2oc3ccccc3c(=O)c2C1c1cccs1` (stereo not given) was 2.78.
In the case of `Cn1c(=O)c(NC(=O)c2ccccc2)c2n(c1=S)CCCCC2` it was -0.181; in that of `OC1(c2ccc3ccccc3c2)CCN(Cc2ccccc2)C1` (stereo not given), 2; in that of `COc1ccc(S(=O)(=O)N(CCc2ccccc2)CC(=O)NC(C)C)cc1`, -0.387.
In the case of `CCCCn1c(SCC(=O)Nc2cc(C)on2)nnc1-c1ccco1` it was 1.3.
In the case of `COC(=O)NNC(=O)c1ccc(Cl)cc1Cl`, the z-score was -0.27.
The value for `COc1ccc(Cl)cc1NC(=S)NCCc1c[nH]c2ccccc12` was 0.142; that for `CC1(C)CC(=O)C2=C(C1)Oc1ncn(CCO)c(=N)c1C2c1ccccc1` (stereo not given) was 0.471.
In turn, `O=C(O)Cn1ccnc1` showed a z-score of -0.327.
In the case of `O=C(Nc1ccccc1Sc1ccccc1)C1CCCO1` (stereo not given) it was -0.775.
In the case of `N#CC1(Cc2ccccc2)c2ccccc2C=CN1C(=O)c1ccccc1` (stereo not given) it was -0.211; in that of `CC(C)c1nnc(NC(=O)CCC(=O)NCc2ccc3c(c2)OCO3)s1`, 0.746; in that of `CC(=O)C1=C(O)C(=O)N(c2cccc(C(=O)O)c2)C1c1ccc(F)cc1` (stereo not given), -0.153.
In the case of `O=C(NC(=S)Nc1cccc(Cl)c1N1CCCC1)c1ccc(-c2cccc([N+](=O)[O-])c2)o1` it was 4.93 (active); in that of `O=C(OCC1COc2ccccc2O1)c1c(F)cccc1F` (stereo not given), 0.396.
In the case of `C=C(C)C1CC=C(C)/C(=N/NC(=O)CNc2ccc(C)cc2C)C1` (stereo not given), the z-score is -0.284.
The value for `C=CCn1c(NC(=O)CC)c(C(=O)OCC)sc1=S` was -0.979; that for `Cc1cc(=O)[nH]c(SCC(=O)N2CCCc3ccccc32)n1` was 0.265.
As to `CCCCN(C)S(=O)(=O)c1ccc(C(=O)Nc2nnc(-c3cccs3)o2)cc1`, the z-score was 7.18 (active).
The value for `Cc1cc(N2CCCCCC2)nc2ccccc12` was -0.134; that for `CCN1C(=O)C2C(C1=O)N1C(c3ccccc3)C3C(=O)N(CC)C(=O)C3N1C2c1ccccc1` (stereo not given) was 0.0538; that for `CN(CCOC(=O)C1c2ccccc2Oc2ccccc21)C(C)(C)C` was 0.442.
In the case of `COc1ccc(NC(=O)CCNC(=O)Cn2cnc3ccccc3c2=O)c(OC)c1` it was -0.512; in that of `CCOC(=O)C1=NNC(C(=O)c2ccc(C)cc2)C1c1ccc(C)cc1` (stereo not given), -0.512.
In the case of `O=C(Nc1ccc(S(=O)(=O)NCc2ccccc2)cc1)c1ccc(Br)o1` it was 0.32; in that of `CCOC(=O)C1=C(C)NC(C)=C(C(=O)OCC)C1C(=O)OCC(=O)N1c2ccccc2CC1C` (stereo not given), 2.55.
Turning to `Cc1ccc(SCc2nc3ccccc3[nH]2)cc1`, the z-score was -0.0609.
As for `CCc1nc(SCC(=O)Nc2nnc(CC)s2)c2c(C)c(C)sc2n1`, the z-score was 8.71 (active).
The value for `Cn1cccc1Cc1nnc(SCC(=O)N2CCOCC2)n1-c1ccc(F)cc1` was -0.171.
`CNC(=S)N/N=C/c1ccccc1Cl` had a z-score of 1.82.
Molecule `CCOC(=O)c1sc(NC(=O)c2ccco2)nc1-c1ccccc1` came in with a z-score of 0.0322.
`CCOCCCNC(=O)Cc1c(C(=O)O)[nH]c2ccc(Cl)cc12` displayed a z-score of 0.12.
As for `CCCc1cc(-c2n[nH]c(=S)n2Cc2ccccc2)cs1`, the z-score was 4.6 (active).
